Measurements from PubChem BioAssay (Tox21).
“And” between values parts separate entries of the source, which are not always exact repeats. Identical values can stand only once. Results filed as inconclusive are left out. Entries that show only a call come without a potency. Where a structure was tested more than once in an assay, its records may differ in their call. The source made the active and inactive calls. Calls follow the shape of the dose curve; as a rule, active = well fitted cell-killing curve with a large enough effect in the repeat runs; inconclusive = weak or mixed curves, or effect the other way; inactive = flat fitted curve, though single readings scatter.

test: cAMP Responsive Elements (CRE) small molecule antagonists, cell-based qHTS assay: qHTS cell viability counter screen (AID 2060913); conditions: CRE-bla HEK293T viability, CellTiter-Glo luminescence, 5 h; series mostly up to 92.4 µM; also: nearly all actives have a fitted effect of over 40% in size
Description: U.S. Tox21 Program National Center for Advancing Translational Sciences [NCATS] Division of Preclinical Innovation [DPI] U.S. Environmental Protection Agency [EPA] National Institutes of Environmental Health Sciences [NIEHS] National Toxicology Program [NTP] U.S. Food and Drug Administration [FDA] Tox21 Assay Overview: CREB (cyclic-AMP Responsive Element Binding Protein) is a cellular transcription factor. It binds to certain DNA sequences called cAMP Responsive Elements (CRE) and regulates the transcription of the genes. […] This cell line can be used to find agonists/antagonists of the cyclic AMP signaling pathway. The activation of the report gene under culture conditions can be detected by fluorescence intensity. This cell line has been used to screen the Tox21 10K compound library to identify agonists that induce oxidative stress. The cytotoxicity of the Tox21 compound library against the CRE-bla cell line was tested in parallel by measuring the cell viability using CellTiter-Glo assay (Promega, Madison, WI) in the same wells.
Tox21 Assay Protocol Summary: CRE-bla Hek 293T cells were suspended in assay medium (DMEM containing 10% dialyzed FBS, 0.1 mM NEAA, 1 mM sodium pyruvate and 25 mM HEPES) and dispensed at 2,000 cells/4 uL /well into 1536-well black wall/clear bottom plates using a Multidrop Combi (ThermoFisher Scientific, Waltham, MA) dispenser. After the assay plates were incubated at 37 C/5% CO2 for 18 hrs, 23 nL of compounds dissolved in DMSO, positive controls or DMSO only was transferred to the assay plate by a pintool workstation (Kalypsys, San Diego, CA), followed by addition of 1 uL of 1.25uM NKH477 (0.25 uM as final concentration) in assay medium using a Flying Reagent Dispenser (Aurora Discovery, San Diego, CA). The plates were incubated at 37 C and 5% CO2 for 3 hrs. Then 1 uL of LiveBLAzer B/G FRET substrate (Invitrogen, Carlsbad, CA) was added to each well using Bioraptr Flying Reagent Dispenser (FRD, Aurora Discovery, San Diego, CA). The plates were incubated at room temperature for 2 h, then fluorescence intensities were measured using an Envision plate reader (PerkinElmer, Shelton, CT) at Excitation 405nm, Emission 460nm and 530nm. The % activity was determined from the ratio of 460nm/530nm. For cell viability readout that measures cytotoxicity, 4 uL /well of CellTiter-Glo reagent was added into the assay plates using Bioraptr FRD. After 30 min incubation at room temperature, the luminescence intensity in the assay plates was measured using a ViewLux (PerkinElmer, Shelton, CT) plate reader.
Potency is read from the fitted curve at half-maximal effect.

SMILES | Potency | viability change, negative = cytotoxic
Clc1cc(Cl)c(Cl)c(Cl)c1Cl | inactive | 
Nc1ccc(Cl)c([N+](=O)[O-])c1 | inactive | 
CCOC(=O)C1=C[C@]2(CC)CCCN3CCc4c(n1c1ccccc41)[C@@H]32 | inactive | 
Oc1ccc(O)c2c(O)cccc12 | inactive | 
CCCCCCC[N+](CC)(CC)CCCCc1ccc(Cl)cc1 | inactive | 
CO[C@@H]1[C@@H](OC(N)=O)[C@@H](O)[C@H](Oc2ccc3c(O)c(NC(=O)c4ccc(O)c(CC=C(C)C)c4)c(=O)oc3c2C)OC1(C)C | inactive | 
Clc1cc(Cl)c(Cl)cc1Cl | inactive | 
NC(=O)c1ccccc1C(N)=O | inactive | 
C=C(C)C1CCC(C)CC1O (stereo not given) | inactive | 
O=Cc1ccccc1Cl | inactive | 
CC(C)=CCC[C@H](C)CCO | inactive | 
CC(C)[N+](C)(CCOC(=O)C1c2ccccc2Oc2ccccc21)C(C)C | inactive | 
CC[N+](C)(C)c1cccc(O)c1 | inactive | 
CN1C(=O)OC(C)(C)C1=O | inactive | 
CCCCCCCCCCCC[N+](C)(C)C | 54.3 µM (active) and 61.1 µM (active) and 68.6 µM (active) | 
O=C=NCC1CCCC(CN=C=O)C1 (stereo not given) | inactive | 
CCn1cc(C(=O)O)c(=O)c2cnc(N3CCCC3)nc21 |  | 3.75% [at 8.39 µM] (inactive)
O=CC(=O)c1ccccc1 | inactive | 
C=CCS(=O)(=O)O | inactive | 
CN(C)CCN(Cc1cccs1)c1ccccn1 | inactive | 

SMILES | Potency | viability change, negative = cytotoxic
CC1=NN(c2ccccc2)C(=O)C1 | inactive | 
C=CCOc1cc(Cl)ccc1C(=O)NCCN(CC)CC | inactive | 
O=[Se](O)O | 61.2 µM (active) | 6.01% [at 18.9 µM] (inactive)
O=Cc1ccc(CO)o1 | inactive | 
COc1cc(OC)nc(NC(=O)NS(=O)(=O)Nc2ccccc2C(=O)N(C)C)n1 | inactive | 
N[C@@H](Cc1cc(I)c(Oc2cc(I)c(O)c(I)c2)c(I)c1)C(=O)O | inactive | 
CC1CC(=O)CC(C)(C)C1 (stereo not given) | inactive | 
CN(C(=O)c1c(O)c2ccccc2n(C)c1=O)c1ccccc1 | inactive | 
CC[N+](C)(CC)CC | inactive | 
CC(=O)OCC(=O)[C@@]1(O)[C@H](OC(C)=O)C[C@H]2[C@@H]3CCC4=CC(=O)C=C[C@]4(C)[C@@]3(F)[C@@H](O)C[C@@]21C | inactive | 
O=C(O)CCC(=O)OC[C@@H](NC(=O)C(Cl)Cl)[C@H](O)c1ccc([N+](=O)[O-])cc1 | inactive | 
CC(C)(C)C(=O)CCc1ccc(Cl)cc1 | inactive | 
CCOC(=O)c1cccc(N)c1 | inactive | 
CCCCCCCCCCCCCCCCBr |  | -5.25% [at 18.9 µM] (inactive)
Cc1ccc(C(C)OC(=O)C2(C)CCC(C(=O)O)C2(C)C)cc1 (stereo not given) | inactive | 
O=C1Cc2cc(CCN3CCN(c4nsc5ccccc45)CC3)c(Cl)cc2N1 | inactive | 
C1CCCC1 | inactive | 
O=Cc1ccc(Cl)c([N+](=O)[O-])c1 | inactive | 
CCC(=O)OC/C=C/c1ccccc1 | inactive | 
